HCMV inh: inhibitors of human cytomegalovirus; HFF cells, HCMV-luciferase reporter, 72 h; active compounds read low; activity change, negative = inhibition, % at 57.5 µM; hit rate 4.5% among 410,000; in the data active = activity change below about -60%; inconclusive = no clear call, values can overlap the other calls; inactive = above about -39%
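Luciferase read-out from HCMV-luciferase-infected HFFs (MOI 1 PFU/cell) 72 h post infection at 37C; compounds added after 16 h cell attachment; activity normalized between buffer-only basal and Salinomycin (10uM) inhibitor controls.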
AmpC inh detg: AmpC beta-lactamase inhibition with detergent present | P00811 | AmpC hydrolysis of nitrocefin, absorbance 480 nm, 0.01% Triton | Potency, µM (series often up to 114 µM), without a hit: at the highest dose activity change, negative = inhibition, hits mostly inhibitors | hit rate 0.041% among 370,000;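 also: potency is read from the fitted curve at half-maximal effect; 0% = no-compound wells and -100% = no-enzyme wells; nearly all actives have a fitted effect of over 25% in size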
Target sequence (P00811 whole entry, looked up): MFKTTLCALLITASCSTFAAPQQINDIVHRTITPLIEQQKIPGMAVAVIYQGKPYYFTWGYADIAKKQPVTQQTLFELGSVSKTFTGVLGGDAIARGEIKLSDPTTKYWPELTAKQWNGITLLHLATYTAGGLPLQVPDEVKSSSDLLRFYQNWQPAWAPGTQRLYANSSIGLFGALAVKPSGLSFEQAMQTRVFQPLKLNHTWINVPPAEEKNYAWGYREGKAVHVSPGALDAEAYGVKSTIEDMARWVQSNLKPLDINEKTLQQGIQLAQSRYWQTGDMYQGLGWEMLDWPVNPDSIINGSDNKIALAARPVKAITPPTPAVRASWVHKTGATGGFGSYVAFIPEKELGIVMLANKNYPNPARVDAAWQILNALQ
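20 mM phosphate pH 7.0 + 0.01% (detergent screen) or 0.0001% Triton X-100; 5.3 nM AmpC reagent; cpd preinc 15 min RT; nitrocefin (800 uM stock) to start; A480 q20 s × 4 min; Activity was normalised to no-enzyme and no-compound control wells.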
AmpC inh no detg: inhibitors of E. coli AmpC beta-lactamase without detergent; P00811; hit rate 0.52% among 330,000; AmpC nitrocefin hydrolysis, absorbance 480 nm, 0.0001% Triton; Potency, µM (top dose mostly 57.1 µM), for inactives: at the top dose activity change, negative = inhibition, actives largely listed as inhibitors;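 also: potency is read from the fitted curve at half-maximal effect; plate controls were no compound for no effect and no enzyme for full effect; nearly all actives have a fitted effect of over 20% in size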
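20 mM phosphate pH 7.0 + 0.01% (detergent screen) or 0.0001% Triton X-100; 5.3 nM AmpC reagent; cpd preinc 15 min RT; nitrocefin (800 uM stock) to start; A480 q20 s × 4 min; Activity was normalised to no-enzyme and no-compound control wells.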
FMDV inh: foot and mouth disease virus antiviral activity. FMDV antiviral cell-based qHTS. hit rate 1.2% among 410,000. AID 1159524. Potency, µM (highest dose often 57.9 µM), for the others: top-dose activity change, negative = inhibition, most hits filed as inhibitors; calls by dose curve; tested in HEK293T cells; also: read-out not given here; potency is read from the fitted curve at half-maximal effect; nearly all actives have a fitted effect of over 45% in size
HCV inh: inhibitors of hepatitis C virus infection; Huh7.5.1 HCVcc-Cre infection, luciferase reporter, 44 h; Potency, µM (titrated, usually from 41.8 µM), for inactives: at the highest dose activity change, negative = inhibition, usual class: inhibitors; hit rate 3.4% among 340,000; also: potency is read from the fitted curve at half-maximal effect
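Seed cells (1,000/well) for 4 h; treat with compound and infect with HCVcc-Cre, moi about 0.5. Incubate 44 h, then detect luciferase activity.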
Starred values were filed as active, the others as inactive; u = inconclusive; x = no result shown; + = active, no number; [ ] = another dose, or the depositor's remark. Most compounds without a hit are left out; they make up all but 7.3% or so of the library. Unless noted, calls follow the shape of the dose curve; as a rule, active = well fitted curve in the direction sought with a large enough effect; inconclusive = small, poorly fitted or top-dose-only effect, or another doubt; inactive = no such curve, though single readings can be large; an effect the other way counts as inactive or inconclusive. Unless noted, % is scaled to controls: 0 for no effect and ±100 for the full control effect.

SMILES	HCMV inh	AmpC inh detg	AmpC inh no detg	FMDV inh	HCV inh
C=CC[C@@H](CC(=O)N(CCO)Cc1ccccc1)C(=O)N[C@H](COC(=O)[C@@H](CC=C)CC(=O)OC(C)(C)C)Cc1c[nH]c2ccccc12	32	x	197%	u	11µM*
Cc1ccc(NC(=O)CN2C(=O)S/C(=C\c3cc(Cl)c(OCC(=O)O)c(Cl)c3)C2=O)cc1	-18	u	-27%	1%	11%
COc1ccc(-c2nc(NC(=O)c3cc(C(C)(C)C)nn3C)sc2C)cc1	x	-8%	26%	28µM*	5.6µM*
O=C(CN1Cc2ccccc2OC(c2ccccc2F)C1)NC(c1ccccn1)C(F)(F)F (stereo not drawn)	x	x	x	-18%	x
Cc1cc(C)cc(OCC(=O)Nc2cccc(-c3nnc(-c4ccco4)o3)c2)c1	62	2%	-23%	20µM*	-3%
O=C(Nc1ccccc1)N1CCN(C(=O)c2nsc3ccccc23)CC1	+	-6%	x	0%	x
Cc1cccc(C)c1NC(=O)NC1(C(=O)NCCN2CCOCC2)CCCCC1	-27	3%	-20%	-11%	9%
Cc1nc2ccc(F)cc2cc1C(=O)Nc1ccc(Cl)c(Cl)c1	-61*	u	-32%	-19%	-16%
COc1ccccc1N1CCN(C(=O)c2cc3c(-c4ccccc4F)nn(C)c3s2)CC1	-27	4%	x	u	x
COc1ccc(C(=O)O)cc1S(=O)(=O)Nc1ccc(Oc2ccccc2)cc1	-21	-7%	-20%	-1%	5%
CCOc1ccc(NC(=O)CN(C)C(=O)c2ccc(OCC3CCCO3)cc2)cc1OCC (stereo not drawn)	u	6%	62%	0%	1%
CCS(=O)(=O)C(=C1Nc2ccccc2N1)S(=O)(=O)CC	-98*	-2%	-14%	-25%	-14%
Nc1ccc(N=Nc2ccccc2)c2cccnc12	389	-4%	7%	37%	2.5µM*
C=CCOc1cccc(CNc2ccc3[nH]c(=O)[nH]c3c2)c1	-22	-8%	-16%	u	11µM*
c1ccc(Nc2c(-c3c[nH]c4ccccc34)nc3ccccn23)cc1	101	10%	x	4%	x
Cc1ccc(C)c2c1CCC(=Cc1ccccc1[N+](=O)[O-])C2=O	-17	x	x	-16%	x
O=C(NCCc1ccccc1)c1ccc2c(c1)N(Cc1ccccc1)C(=O)CS2=O (stereo not drawn)	30	u	5µM*	1%	1%
COc1ccc(CN2CCN(C(=O)Cn3ncn4cccc4c3=O)CC2)c(OC)c1OC	-64*	u	-14%	u	u
C=CCc1cc(Cl)ccc1OCCCNC(C)CC (stereo not drawn)	u	1%	54%	u	13µM*
COc1ccccc1NC(=O)N1CCN(c2nnc(C)c3c(C)n(-c4ccccc4)nc23)CC1	u	14%	x	0%	x
O=c1sc2ccccc2n1COc1ccccc1	-95*	u	-27%	25%	20%
CCc1ccccc1Nc1nc2ccccc2c2nncn12	17	8%	x	-10%	x
COCCNC(=O)[C@@H]1[C@@H](CO)[C@@H]2Cn3c(cccc3=O)[C@H]1N2Cc1cccc(Cl)c1	-4	x	x	x	x
Cc1cc(-n2c(C)cc(C(=S)N3CCOCC3)c2C)ccc1Br	-66*	0%	33%	u	u
Cn1c(C=O)c(-c2ccc3c(c2)OCCO3)c2ccccc21	u	1%	-19%	-20%	16µM*
SMILES	HCMV inh	AmpC inh detg	AmpC inh no detg	FMDV inh	HCV inh
COc1ccc(Cl)cc1-n1c(/C=C/c2cccc3ccccc23)nc2ccccc2c1=O	4	-3%	x	-22%	x
CCCC(=O)C1=C(c2ccc(C)c(C)c2)N(C(=O)CCC)n2c(CC)nnc2S1	-76*	4%	x	-23%	x
C[N+](C)(CCOc1ccccc1)Cc1ccccc1	15	x	x	-29%	-27%
O=C(NCCc1ccc2c(c1)OCCO2)c1cccc(F)c1	-73*	u	-17%	11%	u
COc1ccc(-n2nc3c(c2NC(=O)C(C)Cl)CSC3)cc1 (stereo not drawn)	33	-12%	-33%	-8%	-12%
COc1ccc(NC(=O)CN2C(=O)NC(c3ccccc3)(c3ccccc3)C2=O)cc1	-17	1%	-27%	0%	u
CCOC(=O)c1c(-c2ccccc2)[nH]c2ccc(C)cc12	-16	x	x	x	x
COc1ccc(C(=O)CN2CCN(CCN3C(=O)c4cccc5cccc(c45)C3=O)CC2)cc1	-22	x	x	u	10µM*
COc1ccc(CC(=O)NC(c2ccccc2)c2ccc(C)cc2)c(OC)c1 (stereo not drawn)	2	2%	-3%	-7%	-23%
Nc1ccc(N(c2ccccc2)c2ccc(N)cc2)cc1	u	1%	-15%	u	10µM*
CCN(CC)C(=O)c1sc2nc(-c3cccs3)cc(-c3cccs3)c2c1N	-64*	1%	-38%	-12%	-26%
COc1ccc(/C=C/c2ccc3c(Br)ccc(O)c3n2)cc1	u	3%	-31%	-3%	u
Cc1cc(C(=O)CSc2nnc(-c3ccc(Cl)cc3)n2C)c(C)n1CC1CCCO1 (stereo not drawn)	27	-9%	17%	-28%	-20%
COc1cccc(/C=C/c2nc(C#N)c(NCCN(C)C)o2)c1	25	25%	x	0%	x
CN(C)c1ccc(CNc2ccc3c(c2)ncn3C)cc1	-102*	u	5%	-2%	u
CCc1ccccc1NC(=O)c1ccc2c(SCC(=O)O)c3c(nc2c1)CCC3	12	16%	x	26%	x
CC(=NCC1CCCO1)c1c(O)n(Cc2ccccc2)c(=O)[nH]c1=O (stereo not drawn)	-4	7%	2.2µM*	-8%	14%
CC(C)c1ccc(-n2c(-c3ccccc3)c[n+]3c2CCc2ccccc2-3)cc1	-98*	-12%	-11%[11.4 µM]	11µM*	u
CC(C)C[C@@H]1NC(=O)N(CCCn2ccnc2)C1=O	10	4%	-9%	-2%	11%
COc1cc(OC)cc(C(=O)Nc2cccc3cccnc23)c1	-4	u	-16%	10%	-15%
Cn1c(=O)n(C/C=C/c2ccccc2)c(=O)c2c1nc1n2CCN1c1ccc(Cl)cc1	-21	3%	x	-7%	x

Screens: PubChem, National Center for Advancing Translational Sciences (NCATS)
